According to PubChem BioAssay (NCI):
Values joined by “and” are separate entries in the source; they are usually repeats but may differ in a detail not shown here. Equal entries are not always repeated. The panel holds about 79,000 compounds, 15% with a hit somewhere; the sample as a whole holds those more often. Active and inactive are the calls of the source. Cut-off read from the data, not from the text of the source: active = growth inhibition above about 70%; inactive = the rest.

Legend:
[1] = NCI Yeast Anticancer Drug Screen. Data for the rad50 strain (AID 155);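 note: 0% = growth of vehicle-only cultures of the same strain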; conditions: S. cerevisiae rad50 strain growth inhibition; at 50.0 µM; stronger effect = higher value
Procedure, shortened: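 Readout: growth inhibition relative to vehicle-treated cultures. Compound exposure was carried out in a genetically defined yeast strain deficient in DNA damage repair.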

[2] = NCI Yeast Anticancer Drug Screen. Data for the mec2-1 strain (AID 157); conditions: S. cerevisiae mec2-1 strain, at 50.0 µM, stronger effect = higher value
Procedure, shortened: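 Each compound was tested on mec2-1 yeast, a strain altered in DNA damage repair or cell cycle control. Growth inhibition is reported relative to vehicle.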

[3] = NCI Yeast Anticancer Drug Screen. Data for the sgs1 mgt1 strain (AID 161);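 note: 0% = growth of cultures given vehicle only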; conditions: S. cerevisiae sgs1 mgt1 strain, at 50.0 µM, stronger effect = higher value
Procedure, shortened: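 Mutant yeast exposed to compound; growth scored against vehicle-only wells.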

[4] = NCI Yeast Anticancer Drug Screen. Data for the cln2 rad14 strain (AID 165);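 note: 0% = growth equal to vehicle treated cultures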; conditions: S. cerevisiae cln2 rad14 strain, at 50.0 µM, stronger effect = higher value
Procedure, shortened: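 Test compounds were added to cln2 rad14 yeast cultures; inhibition of growth was then determined by comparison with vehicle treatment.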

[5] = NCI Yeast Anticancer Drug Screen. Data for the bub3 strain (AID 167); conditions: S. cerevisiae bub3 mutant strain, at 50.0 µM, stronger effect = higher value
Procedure, shortened: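 Readout: yeast growth inhibition, expressed relative to vehicle-only wells. The test organism is a mutant strain from a panel with lesions in DNA repair or checkpoint genes.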

[6] = NCI Yeast Anticancer Drug Screen. Data for the mlh1 rad18 strain (AID 175); conditions: S. cerevisiae mlh1 rad18 strain growth inhibition; at 50.0 µM; stronger effect = higher value
Procedure, shortened: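 Inhibition values reflect reduced growth of mutant yeast versus vehicle-treated controls following compound exposure; the mutations affect DNA damage repair.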

Measured: growth inhibition

Cc1ccc(C2=CCNCC2)cc1
inactive: [1] -9.45% | [2] -24.3% | [3] -4.3% | [4] 6.75% | [5] -12% | [6] -2.65%

O=[N+]([O-])c1ccc(CCl)cc1
inactive: [1] 16.4% | [2] 30.5% | [3] 10.7% | [4] -15% | [5] -23.9% | [6] 26.6%

O=[N+]([O-])c1ccc([Se]c2ncccn2)c([N+](=O)[O-])c1
inactive: [1] -14.8% | [2] 1.95% | [3] -19.4% | [4] -8.75% | [5] -3.15% | [6] 0.5%

CN(C)C(=O)c1cc(N(CCCl)CCCl)c([N+](=O)[O-])cc1[N+](=O)[O-]
inactive: [1] -2.75% | [2] -10.1% | [3] -3.35% | [4] 2.3% | [5] -13.6% | [6] 0.3%

Cc1cc(Cl)ccc1[NH-].Cc1cc(Cl)ccc1[NH-].[Cl][Pt+2][Cl]
inactive: [1] 35.3% | [2] 12.6% | [3] 30.8% | [4] 2.05% | [5] 18.3% | [6] 30.2%

CCC[CH2][Sn]([I])([CH2]I)[CH2]CCC
active: [1] 98.5% | [2] 99.1% | [3] 99% | [4] 98.6% | [5] 98.8% | [6] 98.5%

CC(=O)OCCCn1nc(COC(N)=O)c2c1CC(C)CC2=O (centres undefined)
inactive: [1] 1% | [2] -11.3% | [3] -8.25% | [4] -4.35% | [5] -14.8% | [6] 3.65%

CCC(=O)C1(c2ccccc2)CCN(C)CC1
inactive: [1] -20.7% | [2] -35.7% | [3] 12.8% | [4] -16.5% | [5] -12.9% | [6] 6.7%

N=C(N)c1nn[nH]n1
inactive: [1] -18.9% | [2] -5.25% | [3] -19.8% | [4] 1.75% | [5] -7.05% | [6] -27.3%

CN(C)CCN=C(N)N[N+](=O)[O-]
inactive: [1] 1.35% | [2] 3.75% | [3] -15.4% | [4] -96.4% | [5] 2.4% | [6] -38%

CC1(C)CCCC(C)(C)N1[P-]C(=O)[P-]N1C(C)(C)CCCC1(C)C.[C-]#[O+].[C-]#[O+].[C-]#[O+].[C-]#[O+].[C-]#[O+].[C-]#[O+].[Fe].[Fe] (centres undefined)
inactive: [1] -11.2% | [2] 3.65% | [3] -2% | [4] 13.6% | [5] -5.7% | [6] 8.45%

CN1CCN(Cc2ccccc2)C(C#N)C1 (centres undefined)
inactive: [1] -2.6% | [2] -8.75% | [3] -0.35% | [4] -25.9% | [5] -17.4% | [6] -11.7%

O=C1C2CCC(C2)[CH]1[Hg][Cl] (centres undefined)
active: [1] 99.4% | [2] 99.7% | [3] 99.5% | [4] 99% | [5] 99.3% | [6] 99.5%

Nc1ncnc2c1c(Cl)cn2C1OC(CO)C(O)C1O (centres undefined)
inactive: [1] 10.1% | [2] 15.2% | [3] 12% | [4] 32.4% | [5] 19.2% | [6] 26.4%

Oc1ccc2ccccc2c1N=Nc1ccccc1
inactive: [1] -10.8% and 10.3% | [2] -6.5% and -18.8% | [3] -12.6% and -7.95% | [4] -21.9% and -9.7% | [5] 0.9% and -18.4% | [6] 3.1% and 2.3%

CN(C)c1ccc(C(=O)CCCN2CCC3(CC2)C(=O)NCN3c2ccccc2)cc1
inactive: [1] -13.9% | [2] 8.95% | [3] 5.9% | [4] -40.8% | [5] -1.05% | [6] -11.5%

O=c1[nH]c2ccccc2c(=O)n1-c1ccccc1
inactive: [1] -8.1% | [2] -4.45% | [3] -1.05% | [4] -6.05% | [5] -2% | [6] -15.4%

c1ccc(CC[n+]2cccc3ccccc32)cc1
inactive: [1] -3.8% | [2] 11.2% | [3] 3.95% | [4] -26.3% | [5] -8.1% | [6] -6.85%

Cn1c(O)c(N=O)c(=O)n(C)c1=O
inactive: [1] 29.4% and 20.9% | [2] 9.85% and -9.05% | [3] -0.6% and 8.4% | [4] 7.75% and -1.1% | [5] -9.85% and -6.3% | [6] -13.7% and 13.4%
